Laboratory results taken from PubChem BioAssay.

Experiment: reversal of MRP1-mediated doxorubicin resistance, pilot screen, H69AR cells, doxorubicin co-treatment (AID 601)
Settings: H69AR cells, CellTiter-Glo, 72 h; compound alone cytotoxicity; at 10 µM

**Q.** Which viability does the source give for `COC(=O)c1cnn2c(C(F)(F)F)cc(-c3ccco3)nc12` here?
**A.** Its viability is 64.8%.

**Q.** With `CCOC(=O)c1ccc(NC(=O)CCc2nc(-c3cccc(C)c3)no2)cc1` as the molecule, how does the viability read?
**A.** The viability was 86.2%.

**Q.** With `COc1ccccc1C(=O)N1CCN=C1SCc1cccnc1` as the molecule, how does the viability read?
**A.** Its viability is 96.8%.

**Q.** Which viability does the source give for `c1cncc(-c2nnc3sc(-c4ccco4)nn23)c1` here?
**A.** The viability was 91.5%.

**Q.** With `CC1CN(c2nc(-c3ccccc3)nc3ccccc23)CC(C)O1` (stereo not given) as the molecule, how does the viability read?
**A.** Its viability is 85.4%.

**Q.** Which viability does the source give for `O=C(NC1CCN(Cc2nnnn2CCc2ccccc2)CC1)c1ccccc1F` here?
**A.** Its viability is 86.5%.

**Q.** With `O=S(=O)(c1ccc(OCC(O)CN2CCC(Cc3ccccc3)CC2)cc1)N1CCOCC1` (stereo not given) as the molecule, how does the viability read?
**A.** Its viability is 84.8%.

**Q.** Which viability does the source give for `COc1ccc(C2N(C(=O)c3ccccc3)CCN2C(=O)c2ccccc2)cc1` here?
**A.** Its viability is 103%.

**Q.** With `CCSC1=NCN(CCCC(=O)O)CN1` as the molecule, how does the viability read?
**A.** Its viability is 99.9%.

**Q.** Which viability does the source give for `O=C(CCOc1ccccc1)NCc1ccccc1` here?
**A.** The viability was 89.6%.

**Q.** Which viability does the source give for `CCOC(=O)c1ccccc1NC(=O)c1cc2sccc2n1C` here?
**A.** The viability was 81%.

**Q.** With `C=CCn1c(SCC(=O)NC23CC4CC(CC(C4)C2)C3)nc(O)cc1=O` as the molecule, how does the viability read?
**A.** Its viability is 92.9%.

**Q.** Which viability does the source give for `O=C(OCc1ccc2c(c1)OCO2)c1ccc(S(=O)(=O)N2CCCCC2)cc1` here?
**A.** Its viability is 81.9%.

**Q.** Which viability does the source give for `COC(=O)N1CC(c2ccccc2)CC1=O` (stereo not given) here?
**A.** Its viability is 100%.

**Q.** Which viability does the source give for `COc1ccc(C2=Nn3c(nnc3-c3ccccc3)SC2)cc1OC` here?
**A.** Its viability is 81.7%.

**Q.** With `CCOc1ccc(Cl)cc1S(=O)(=O)N1CCCC1` as the molecule, how does the viability read?
**A.** Its viability is 88.8%.

**Q.** With `Cn1c(SCCN2CCCCC2)nnc1-c1ccccc1Br` as the molecule, how does the viability read?
**A.** Its viability is 105%.

**Q.** For `O=C(COc1ccccc1)N1CCN(C(=O)c2cccc(F)c2)CC1`, which viability is on record?
**A.** The viability was 101%.

**Q.** Which viability does the source give for `COc1ccc(CN2CC(C(=O)NCCCOC(C)C)CC2=O)cc1` (stereo not given) here?
**A.** The viability was 99.1%.

**Q.** For `COC(=O)CSc1nc(C)c(C(C)=O)cc1C#N`, which viability is on record?
**A.** The viability was 90.1%.

**Q.** For `Cn1c(=O)c2c(nc(Br)n2CCSc2ncccn2)n(C)c1=O`, which viability is on record?
**A.** Its viability is 103%.

**Q.** With `O=C(NCC(c1cccnc1)N1CCOCC1)c1cccs1` (stereo not given) as the molecule, how does the viability read?
**A.** The viability was 92.5%.

**Q.** Which viability does the source give for `O=C(CSc1nnnn1-c1ccc(Cl)cc1)NC(=O)Nc1ccc2c(c1)OCCO2` here?
**A.** Its viability is 75.5%.

**Q.** With `Cc1nc2sc(C(c3ccco3)N3CCN(c4ccccc4F)CC3)c(O)n2n1` (stereo not given) as the molecule, how does the viability read?
**A.** The viability was 97.5%.

**Q.** For `CC1CCCCC1NC(=O)CN1CCN(Cc2ccccc2Cl)C1=O` (stereo not given), which viability is on record?
**A.** Its viability is 80.4%.

**Q.** With `COc1ccc(-n2c(=O)[nH]cc(C(=O)Nc3ccc(NC(C)=O)cc3)c2=O)cc1` as the molecule, how does the viability read?
**A.** The viability was 96.1%.

**Q.** With `CCN(CC)CCN1C(=O)C(=O)/C(=C(/O)c2c(C)[nH]c(C(=O)OC)c2C)C1c1ccco1` (stereo not given) as the molecule, how does the viability read?
**A.** The viability was 93.4%.

**Q.** Which viability does the source give for `Cc1nc(N2CCc3ccccc32)[nH]c(=O)c1CCC(C)C` here?
**A.** The viability was 79.1%.

**Q.** With `C=COC(=O)CSc1snc(SCC(=O)OC)c1C#N` as the molecule, how does the viability read?
**A.** Its viability is 98.9%.

**Q.** Which viability does the source give for `COc1ccc2[nH]c(=O)c(CN(C(=O)c3ccncc3)C(C)C)cc2c1` here?
**A.** The viability was 98.5%.

**Q.** With `Cc1ccc2cc3cc(C(=O)N4CC(C)CC(C)C4)oc3nc2c1` (stereo not given) as the molecule, how does the viability read?
**A.** The viability was 89.2%.

**Q.** With `O=C(C1CCN(c2nnnn2-c2ccccc2)CC1)N1CCN(c2ccccc2)CC1` as the molecule, how does the viability read?
**A.** The viability was 79%.

**Q.** For `CCCCSCCCNC(=O)CS(=O)Cc1nc(-c2cccc(C)c2)oc1C` (stereo not given), which viability is on record?
**A.** Its viability is 87.5%.

**Q.** For `Cc1cc(C)n(-c2nnc(C)n2/N=C/c2ccccc2F)n1`, which viability is on record?
**A.** The viability was 98.3%.

**Q.** Which viability does the source give for `O=C(O)c1cc(-c2ccccc2Cl)n[nH]1` here?
**A.** Its viability is 81%.

**Q.** Which viability does the source give for `O=C1c2ccccc2C(=O)N1CC(O)Cn1nnc2ccccc21` (stereo not given) here?
**A.** The viability was 95.9%.

**Q.** Which viability does the source give for `COCCN(C(=O)CCC(=O)Nc1ccccn1)C(C(=O)NC1CCCC1)c1ccc(OC)cc1` (stereo not given) here?
**A.** The viability was 111%.

**Q.** With `CCOC(=O)c1ccccc1NC(=O)COC(=O)C1=COCCO1` as the molecule, how does the viability read?
**A.** Its viability is 88.7%.

**Q.** With `Cc1ccc(-c2cc(C(=O)O)n[nH]2)o1` as the molecule, how does the viability read?
**A.** The viability was 99.3%.

**Q.** With `Cn1c(=O)c2c(nc(SCCCO)n2Cc2ccccc2Cl)n(C)c1=O` as the molecule, how does the viability read?
**A.** Its viability is 79.3%.
